USP28 block – human USP28 deubiquitinase inhibition | AID 1645857 | 47,000 compounds, 3% hits | inhibition, % at 25 µM | purified USP28, Ub-rhodamine cleavage fluorescence, 30 min | Q96RU2
USP30 inh – human USP30 deubiquitinase inhibition. Q70CQ3. purified USP30, Ub-rhodamine cleavage fluorescence. inhibition, % at 25 µM. 47,000 compounds, 5.3% hits. AID 1645860
OTUD3 block – inhibitors of human OTUD3 deubiquitinase; Q5T2D3; purified OTUD3, Ub-rhodamine fluorescence, 2 h; inhibition, % at 25 µM; 47,000 compounds, 0.7% hits
Target sequence (Q5T2D3 whole entry, looked up): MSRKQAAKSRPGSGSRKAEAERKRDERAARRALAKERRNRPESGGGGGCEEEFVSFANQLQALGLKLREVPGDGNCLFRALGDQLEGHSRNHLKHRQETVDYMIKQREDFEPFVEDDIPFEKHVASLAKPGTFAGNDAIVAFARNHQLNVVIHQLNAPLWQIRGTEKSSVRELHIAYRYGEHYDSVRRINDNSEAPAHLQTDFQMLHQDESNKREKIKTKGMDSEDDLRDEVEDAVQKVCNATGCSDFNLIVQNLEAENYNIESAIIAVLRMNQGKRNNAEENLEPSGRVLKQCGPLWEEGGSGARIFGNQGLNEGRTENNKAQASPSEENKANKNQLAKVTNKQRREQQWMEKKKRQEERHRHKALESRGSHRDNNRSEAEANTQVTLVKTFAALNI
USP17 block – blocks human USP17 ubiquitin-rhodamine cleavage. AID 1645855. inhibition, % at 50 µM. A8MUK1. 47,000 compounds, 6.5% hits. purified USP17, Ub-rhodamine cleavage fluorescence, 3 h
Of the large screens only hits and unclear results are named; the others gave an inactive call. Sampled rows, rich in hits. Any-hit rate of the full collection: about 11%. No stated cut-off is given here; in the data, active means inhibition above about 30%; inactive means the rest.

c1ccc(-c2nc3sc4c(NCc5ccccn5)ncnc4c3c3c2CCC3)cc1	none
COc1ccc(S(=O)(=O)N2CCC(C(=O)Nc3ccc4c(c3)OCO4)CC2)cc1	USP28 block 38.0
C[C@@H]1Cc2cc(O)cc(O)c2C(=O)O[C@H](C)CC(=O)OC[C@@H](O)CC(=O)O[C@H](C)Cc2cc(O)cc(O)c2C(=O)O[C@H](C)CC(=O)O1	none
Cc1ccc(Cn2cc(S(=O)(=O)N3CCCCC3)ccc2=O)cc1	none
CCOC(=O)N1CCC(NC(=O)c2cnn3c(-c4ccccc4)ccnc23)CC1	USP30 inh 40, USP17 block 32
c1ccc(CSc2ccc3nnc(-c4cccnc4)n3n2)nc1	none
COc1cccc(CNCc2nc(NCc3cccc(OC)c3)c3c(C)c(C)sc3n2)c1	USP28 block 37, USP30 inh 42
N#Cc1c(-c2ccco2)ccn2nc(-c3ccc(Cl)cc3Cl)nc12	USP17 block 46
CN1C(=O)c2cc(S(=O)(=O)Nc3ccccc3F)ccc2Oc2cccnc21	none
O=C(Nc1nccn(-c2cccc(F)c2)c1=O)c1ccccn1	USP28 block 71.7, USP30 inh 90.8, USP17 block 49.0
CC1=C(C(=O)N2CCCCC2)C(c2ccc(Br)cc2)n2ncnc2N1 (stereo not drawn)	USP28 block 46.8 (no result: USP17 block)
CCCc1cc(N2CCCCC2)n2nc(-c3cccnc3)nc2n1	USP30 inh 31
CCc1ccccc1NC(=O)c1cc(-c2ccccn2)n[nH]1	USP30 inh 38, USP17 block 73
COc1ccc(Cl)cc1NC(=O)Cn1c(=O)n(CCC(=O)NC2CCCC2)c(=O)c2ccccc21	none
Cn1cc(C(=O)c2cc(F)ccc2O)cc1-c1nc2ccccc2c(=O)[nH]1	none
O=C(NC1CCCC1)c1cccc(-c2ccc(N3CCCC3)nc2)c1	USP17 block 50.8
COc1ccccc1N=c1oc2cc(O)ccc2cc1C(=O)NC1CCCC1	none
CC1O[C@@H](OC2[C@H](Oc3cc(O)c4c(c3)OC(c3ccc(O)cc3)CC4=O)O[C@H](CO)[C@@H](O)[C@@H]2O)[C@H](O)[C@H](O)[C@H]1O (stereo partly drawn)	none
O=C1CC(c2nc3ccccc3n2CCOc2ccc(Cl)cc2)CN1c1ccccc1 (stereo not drawn)	USP30 inh 72, USP17 block 66
Cc1ccc(C(=O)[C@H]2C(/C=C/c3ccccc3)=NO[C@]23C(=O)Nc2ccccc23)cc1	none
Cc1sc2ncnc(OCC(=O)c3cc(F)ccc3F)c2c1C	none
CC(C)(C)c1ccc(Cn2nnc3c(=O)[nH]c(C4CCN(S(=O)(=O)c5ccc(S(=O)(=O)NC6CC6)cc5)CC4)nc32)cc1	USP28 block 32, USP17 block 64
COCC1CCN(C(=O)CCC2CCCN(c3cc(NC4CC4)ncn3)C2)CC1 (stereo not drawn)	none
CCc1ccc(NC(=O)CCc2nc3cccnc3n2Cc2ccccc2)cc1	USP28 block 57.1, USP30 inh 78.9, OTUD3 block 45.8, USP17 block 71.3
Cc1nn(C)cc1C(C(=O)NC1CCCCC1)N(C(=O)CN1C(=O)c2ccccc2S1(=O)=O)c1ccc2c(c1)OCO2 (stereo not drawn)	USP17 block 56 (no result: USP28 block, USP30 inh)
CC(=O)Nc1cc(C(=O)NC2CCCC2)c2ccc(C)nc2c1	none
COc1cc2c(cc1OC)-c1cc(-c3cc(OC)c(OC)c(OC)c3)cn1CC2	none
Cc1nn2c(S(=O)(=O)NCc3ccc(F)cc3F)c(C)nc2s1	none
Cc1cccc(CSCCNC(=O)CN2C(=O)c3cccc4cccc2c34)c1	USP17 block 41
Cc1[nH]c(C(=O)NC2CCCCCC2)c(C)c1S(=O)(=O)N1CCCC1	USP17 block 43
Cc1ccc(CN2CCC3(COCc4c(C)nc(-c5ccccc5)nc43)C2)cc1 (stereo not drawn)	none
c1ccc(CSc2nc(NC3CCCCC3)c3sccc3n2)cc1	none
O=C(Cn1c(=O)n(CC2CCC(C(=O)NC3CCCC3)CC2)c(=O)c2ccccc21)NCc1ccco1 (stereo not drawn)	USP28 block 49.9, USP30 inh 38.7, OTUD3 block 58.1, USP17 block 54.1
COc1ccc(Cl)cc1NC(=O)Cn1c(=O)cc(C)c2c(C)nn(-c3ccccc3)c21	USP17 block 56
CCN(CCCNC(=O)CCc1nnc2n(Cc3ccc(C)cc3)c(=O)c3ccccc3n12)c1cccc(C)c1	none
O=C(CSc1nnc(-c2cnccn2)n1Cc1ccco1)Nc1cccc(F)c1	none
CCc1cc2c(C)cc(=O)oc2c(CN2CCC(Cc3ccccc3)CC2)c1O	none
CC(C)n1nccc1C(=O)N1[C@H](Cc2ccccc2)C[C@H]2[C@H]1CCCCCN2C	none
COc1ccc(-n2nnc(C(=O)Nc3cccc(F)c3)c2C)cc1	USP17 block 48
Cc1ccc(CNC(=O)c2ccc(N3CCC(C)CC3)c([N+](=O)[O-])c2)cc1	none
COc1ccc(C(=O)OC[C@@H]2CCCN3CCCC[C@H]23)cc1	none
Cn1c(=O)n([C@@H](Cc2ccccc2)C(=O)NCc2ccc(F)cc2)c(=O)c2ccccc21	USP30 inh 45.8
COc1ccc(S(=O)(=O)N2CCCCC2)cc1N(C)S(=O)(=O)c1ccc(C)cc1	none
Cc1cc(NS(=O)(=O)c2cc3n(c2)CCCNC3=O)ccc1F	none
COc1ccc(NC(=O)c2ccco2)cc1NC(=O)c1ccc(F)cc1	none
CCCOC(=O)c1cc(NC(=O)c2cccnc2)ccc1N1CCOCC1	none
O=C(NCCN1CCc2ccccc2C1)Nc1ccc(C(F)(F)F)cc1	USP28 block 46.2
Cc1cc(C)n(-c2ccc(C(=O)NCc3ccc(F)cc3)cn2)n1	USP28 block 34, USP30 inh 69, USP17 block 49
O=C(NCCc1c[nH]c2ccccc12)c1cc2sccc2n1Cc1ccccc1	USP17 block 44
COc1ccc(C(=O)Nc2ccc(S(=O)(=O)N3CCCCC3)cc2)cc1	USP28 block 65.8
Cc1ccc(C(=O)Nc2ccc(C)c(C)c2)c(C)c1	none
COc1ccc(C)cc1NC(=O)COc1ccc2c(c1)OCO2	USP17 block 52
CC(NC(=O)c1c(O)c2cnn(Cc3ccccc3)c2[nH]c1=O)c1ccccc1 (stereo not drawn)	none
CCC(C(=O)Nc1cccc2nsnc12)c1ccccc1 (stereo not drawn)	none
CC1=C(C(=O)NCc2ccccc2)C(c2ccc(C)cc2)n2ncnc2N1 (stereo not drawn)	USP30 inh 34.0
COc1cc(OC)c2c(c1)C(=O)C1=C(COC(C)(O)C1)C2=O (stereo not drawn)	USP28 block 37, USP17 block 82
Fc1ccc(CSc2nnc(-c3ccccn3)n2Cc2ccco2)cc1	USP28 block 56.3
O=C(CCc1nnc2n(Cc3ccccc3)c(=O)c3ccccc3n12)NCC1CCCO1 (stereo not drawn)	USP30 inh 30
O=C(c1ccccc1)c1cccc2c1NCC2	USP28 block 43
CC1(C)OC(=O)[C@@]2(C)N[C@]1(C)C[C@@H]2C(=O)Nc1cccc2cccnc12	none
Cn1c(=O)[nH]c(=O)c2c1nc(NCCCO)n2CC(=O)c1ccccc1	USP30 inh 40.2
